# Measurements taken from PubChem BioAssay (NCI).
# Compounds without any hit were thinned out: in the full panel of roughly 83,000, 20% have a hit.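 Method: cells in 96-well plates; compound added at one concentration; 48 h incubation; percent growth measured; values under 10 scored active.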 Unmarked numbers belong to inactive results. Active and inactive are the calls of the source.
# System: MDA-MB-468 breast
# Assay: NCI-60 one-dose screen, 48 h (100 = growth as untreated, 0 = no growth, -100 = all killed)
# Conditions: 10 µM unless noted
row,Compound,growth
1,CN1CCN(c2nc(-c3cccc4ccccc34)nc3sc4c(c23)CCCCCC4)CC1,77.3%
2,O=C(O)c1ccccc1Cc1ccc2c(c1)CCCC2,99.6%
3,CCOC(C=O)OCC,102%
4,O=c1cc(Cc2ccc([N+](=O)[O-])cc2)[nH]c(=O)[nH]1,105%
5,CCCCCCCCn1ccc2cc(NC(=O)CN3CCN(c4cc(C)nc(Cl)n4)CC3)ccc21,56.6%
6,CCN(CC)CCC(CNc1ccnc2cc(Cl)ccc12)c1ccc(Cl)cc1 (centres undefined),-86.6% (active)
7,C=CCn1c(C)nc2cc(Nc3nc(Cl)nc4ccccc34)ccc21,83.7%
8,CCSc1nc(NC)c2cc(-c3ccc(C(F)(F)F)cc3)ccc2n1,110%
9,NC(=S)N/N=C/c1cn(-c2ccccc2)nc1-c1cc2ccccc2oc1=O,43.3%
10,CCC1=C[C@@H]2CN(C1)Cc1c([nH]c3ccccc13)[C@@](C(=O)OC)(c1cc3c(cc1OC)N(C)[C@H]1[C@@](O)(C(=O)OC)[C@H](OC(C)=O)[C@]4(CC)[C@@H]5C[C@@H]5CN5CC[C@]31[C@@H]54)C2,-31.7% (active)
11,CNC(=O)c1cnc(C)nc1-c1cc(C(C)(C)C)c(O)c(C(C)(C)C)c1,97.4%
12,C/C(=N\NC(N)=O)c1c(O)sc(=O)[nH]c1=O,97.4%
13,O=C1OCC2=C1C(c1cccc(F)c1)c1cc3c(cc1N2CCO)CCC3 (centres undefined),-5.09% (active)
14,Cn1ccnc1C(=O)/C=C/c1ccc(C(=O)Nc2c(F)c(F)c(F)c(F)c2F)cc1,-16.7% (active)
